# According to PubChem BioAssay (NCI):
# Compounds without any hit were thinned out: in the full panel of roughly 83,000, 20% have a hit.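 Percent growth is the endpoint: 0 to 100 indicates growth inhibition (40 means 60% inhibition), 0 means no net growth, and negative values indicate cell death.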 The source made the active and inactive calls. Rule for the calls: active = growth percent below 10; inactive = the rest.
# Test system: PC-3 prostate
# Experiment: NCI-60 one-dose screen, 48 h (100 = growth as untreated, 0 = no growth, -100 = all killed)
# Conditions: 10 µM unless noted
row,SMILES,growth
1,COc1ccc(/C=C/C=C\C(=O)c2ccc(-n3ccnc3)cc2)cc1,88.8% (inactive)
2,Cc1ccccc1-n1nnc(C(=O)Nc2nc3ccc(F)cc3s2)c1C,47.5% (inactive)
3,O=C(N/N=C/c1ccc([N+](=O)[O-])cc1)c1ccc(Br)o1,87.1% (inactive)
4,Cc1nc(-c2ccccc2)sc1CC#N,108% (inactive)
5,O=S(=O)(/N=c1/n(-c2ccccc2)nc2n1CCN2C1=NCCN1)c1ccc(-c2ccccc2)cc1,93.8% (inactive)
6,Nc1ccc2c(c1)Cc1cc(NC(=O)C(F)(F)F)ccc1-2,99.5% (inactive)
7,O=C(Nc1ccc(C(=O)/C=C/c2ccc(N3CCOCC3)cc2)cc1)Nc1ccc([N+](=O)[O-])cc1,85.5% (inactive)
8,C=CCc1nc2ccccc2s1,88.1% (inactive)
9,O=C(Nc1cc(F)cc2cccnc12)c1cnc(N2CCNCC2)cn1,63% (inactive)
10,C[n+]1c2ccccc2nc2c(N)cc(N)cc21,77.6% (inactive)
11,CCOC(=O)CCC[P+](c1ccccc1)(c1ccccc1)c1ccccc1,69.5% (inactive)
12,COc1ccc2nc3ccccc3c(NCCNCCO)c2c1,4.92% (active)
13,c1nc(N2CCOCC2)c2[nH]ccc2n1,107% (inactive)
14,Oc1c(CNCCNCc2cc(Cl)cc(Cc3ccccc3)c2O)cc(Cl)cc1Cc1ccccc1,40.9% (inactive)
15,COc1cc(Cl)cc(-c2nn(C(=O)NS(=O)(=O)c3ccccc3)cc2-c2ccncc2)c1,91.4% (inactive)
16,COc1cccc(-c2[nH]c(=S)ncc2C(=O)c2ccccc2)c1,91.6% (inactive)
17,CC(C)(C)c1cc(C(=O)Nc2ccccc2C(=O)NCCN)cc(C(C)(C)C)c1,4.8% (active)
18,N=C(N)c1ccc(-c2ccc(-c3ccc(-c4cccs4)s3)s2)cc1F,92.6% (inactive)
19,Cc1c(Cn2cc(COc3ccc(Br)cc3)nn2)c(C)c(Cn2cc(COc3ccc(Br)cc3)nn2)c(C)c1Cn1cc(COc2ccc(Br)cc2)nn1,87.9% (inactive)
20,CCc1ccc(-c2ccc(COc3ccc(CC4SC(=O)NC4=O)cc3)cc2)cc1 (stereo not given),65.6% (inactive)
21,Cc1ccc(N)c(O)c1,75.8% (inactive)
22,CCCCN(CCCC)CC(O)c1ccc(OCc2ccccc2)c2ccccc12 (stereo not given),63.6% (inactive)

# Test system: SK-MEL-5 melanoma
# Experiment: as above
# Conditions: 10 µM unless noted
row,SMILES,growth
1,CNc1cc(C(=O)O)nc(NC)n1,96.7% (inactive)
2,Brc1ccc2c(c1)CN(C1CCCCC1)CO2,104% (inactive)
3,CCN=C1C=CC(=C(c2ccc(N(CC)CC)cc2)c2ccc(N(CC)CC)cc2)c2ccccc21,-99.5% (active)
4,O=C(CSc1nc2ccc([N+](=O)[O-])cc2[nH]1)Nc1ccc(F)c(Cl)c1,-10.8% (active)
5,COc1ccc(-c2ccc(NNC(=O)c3ccc(F)cc3)nn2)cc1OC,71.6% (inactive)
6,CCOC(CNC(=O)c1cccc([N+](=O)[O-])c1)OCC,89.2% (inactive)
7,CN(C)C(=S)Sc1ccc([N+](=O)[O-])cc1[N+](=O)[O-],17.2% (inactive)
8,CCN(CC)CC(C)Nc1ccc(C)c2sc3ccccc3c(=O)c12 (stereo not given),-68.1% (active)
9,CN(C)Cc1ccc[nH]1,102% (inactive)
10,CNC(=O)c1cc(Oc2cccc3nc(NC(=O)Nc4cc(C(F)(F)F)cc(C(F)(F)F)c4)ccc23)ccn1,59.9% (inactive)
11,CC1=CC[C@@H]2C(C)(C)[C@@H](O)CC[C@@]2(C)[C@@H]1COc1ccc2ccc(=O)oc2c1,28.7% (inactive)
12,CC(=O)CC(=O)SC1=NCCS1,112% (inactive)
13,CSc1cccc([N+](=O)[O-])c1,99.8% (inactive)
14,O=C1/C(=C\c2cccn2Cc2ccccc2)c2ccccc2N1c1c(Cl)cccc1Cl,-5.28% (active)
15,COc1ncnc2c(-c3ccccc3)cn(COCc3ccccc3)c12,5.61% (active)
16,C=C(C)[C@@H]1CC[C@]2(C(=O)NCCCN)CC[C@]3(C)[C@H](CC[C@@H]4[C@@]5(C)CC[C@H](O)C(C)(C)[C@@H]5CC[C@]43C)[C@@H]12,-23.9% [100 µM] (active)
17,COc1ccc(/C=C/C=C\C(=O)c2ccc(-n3ccnc3)cc2)cc1,88.6% (inactive)
18,Cc1ccccc1-n1nnc(C(=O)Nc2nc3ccc(F)cc3s2)c1C,24.5% (inactive)
19,O=C(N/N=C/c1ccc([N+](=O)[O-])cc1)c1ccc(Br)o1,95.8% (inactive)

row,SMILES,growth
1,Cc1nc(-c2ccccc2)sc1CC#N,107% (inactive)
2,O=S(=O)(/N=c1/n(-c2ccccc2)nc2n1CCN2C1=NCCN1)c1ccc(-c2ccccc2)cc1,90.6% (inactive)
3,Nc1ccc2c(c1)Cc1cc(NC(=O)C(F)(F)F)ccc1-2,98.4% (inactive)
4,O=C(Nc1ccc(C(=O)/C=C/c2ccc(N3CCOCC3)cc2)cc1)Nc1ccc([N+](=O)[O-])cc1,95.1% (inactive)
5,C=CCc1nc2ccccc2s1,114% (inactive)
6,O=C(Nc1cc(F)cc2cccnc12)c1cnc(N2CCNCC2)cn1,91.1% (inactive)
7,C[n+]1c2ccccc2nc2c(N)cc(N)cc21,56.9% (inactive)
8,CCOC(=O)CCC[P+](c1ccccc1)(c1ccccc1)c1ccccc1,48.5% (inactive)
9,COc1ccc2nc3ccccc3c(NCCNCCO)c2c1,-32.9% (active)
10,c1nc(N2CCOCC2)c2[nH]ccc2n1,111% (inactive)
11,Oc1c(CNCCNCc2cc(Cl)cc(Cc3ccccc3)c2O)cc(Cl)cc1Cc1ccccc1,-13.2% (active)
12,COc1cc(Cl)cc(-c2nn(C(=O)NS(=O)(=O)c3ccccc3)cc2-c2ccncc2)c1,93.3% (inactive)
13,COc1cccc(-c2[nH]c(=S)ncc2C(=O)c2ccccc2)c1,83.2% (inactive)
14,CC(C)(C)c1cc(C(=O)Nc2ccccc2C(=O)NCCN)cc(C(C)(C)C)c1,46% (inactive)
15,N=C(N)c1ccc(-c2ccc(-c3ccc(-c4cccs4)s3)s2)cc1F,96.7% (inactive)
16,Cc1c(Cn2cc(COc3ccc(Br)cc3)nn2)c(C)c(Cn2cc(COc3ccc(Br)cc3)nn2)c(C)c1Cn1cc(COc2ccc(Br)cc2)nn1,98.4% (inactive)
17,CCc1ccc(-c2ccc(COc3ccc(CC4SC(=O)NC4=O)cc3)cc2)cc1 (stereo not given),39.8% (inactive)
18,Cc1ccc(N)c(O)c1,96.1% (inactive)
19,CCCCN(CCCC)CC(O)c1ccc(OCc2ccccc2)c2ccccc12 (stereo not given),101% (inactive)
